Assay results: PubChem BioAssay AID1159580 (chemical genetic matrix, 2015)
In all, about 5,500 compounds went through this assay and about 2,000 (36%) were called active. Not shown: some 18% with an inconclusive outcome. Cut-off read from the data, not from the text of the source: active = normalized growth mostly below about 0.91 (no sharp cut-off); inconclusive = no clear call, values can overlap the other calls; inactive = mostly above about 0.92. Some of the results follow.

Experiment: chemical genetic growth profiling, strain panel (AID 1159580);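 note: tested at 20 µM; growth read once vehicle control cultures reached saturation at 30 °C; 1 = growth at the plate median or of vehicle wells; lower values mean less growth of the strain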
Conditions: growth OD

Measured: normalized growth

COc1ccc(CNc2ccccc2-c2nc3ccccc3[nH]2)cc1
inactive: S. cerevisiae deletion strains, locus YAL013W, strain DEP1, stronger effect = lower value 0.967 | S. cerevisiae deletion strains, locus YBR229C, strain ROT2, stronger effect = lower value 0.944 | S. cerevisiae deletion strains, locus YCL061C, strain MRC1, stronger effect = lower value 0.941 | S. cerevisiae deletion strains, locus YDL101C, strain DUN1, stronger effect = lower value 0.937 | S. cerevisiae deletion strains, locus YDR150W, strain NUM1, stronger effect = lower value 0.934 | S. cerevisiae deletion strains, locus YGR078C, strain PAC10, stronger effect = lower value 0.952 | S. cerevisiae deletion strains, locus YGR229C, strain SMI1, stronger effect = lower value 0.95 | S. cerevisiae deletion strains, locus YHR087W, strain rtc3, stronger effect = lower value 0.92 | S. cerevisiae deletion strains, locus YJL187C, strain SWE1, stronger effect = lower value 0.978 | S. cerevisiae deletion strains, locus YJR043C, strain POL32, stronger effect = lower value 0.957 | S. cerevisiae deletion strains, locus YJR075W, strain HOC1, stronger effect = lower value 0.937 | S. cerevisiae deletion strains, locus YLR058C, strain SHM2 (second series), stronger effect = lower value 0.956 | S. cerevisiae deletion strains, locus YML094W, strain GIM5, stronger effect = lower value 0.882 | S. cerevisiae deletion strains, locus YMR219W, strain ESC1, stronger effect = lower value 0.983 | S. cerevisiae deletion strains, locus YMR263W, strain SAP30, stronger effect = lower value 0.948 | S. cerevisiae deletion strains, locus YNL128W, strain TEP1, stronger effect = lower value 0.917 | S. cerevisiae deletion strains, locus YNL153C, strain GIM3, stronger effect = lower value 0.959 | S. cerevisiae deletion strains, locus YNL322C, strain KRE1, stronger effect = lower value 0.978 | S. cerevisiae deletion strains, locus YPL055C, strain LGE1, stronger effect = lower value 0.797
active: S. cerevisiae deletion strains, locus YDL134C, strain PPH21, stronger effect = lower value 0.87 | S. cerevisiae deletion strains, locus YEL061C, strain CIN8, stronger effect = lower value 0.861 | S. cerevisiae deletion strains, locus YHR030C, strain SLT2, stronger effect = lower value 0.431 | S. cerevisiae deletion strains, locus YKL190W, strain CNB1, stronger effect = lower value 0.881 | S. cerevisiae deletion strains, locus YLR039C, strain RIC1, stronger effect = lower value 0.529 | S. cerevisiae deletion strains, locus YLR085C, strain ARP6, stronger effect = lower value 0.514 | S. cerevisiae deletion strains, locus YLR262C, strain YPT6, stronger effect = lower value 0.648 | S. cerevisiae deletion strains, locus YMR307W, strain GAS1, stronger effect = lower value 0.52 | S. cerevisiae deletion strains, locus YNL298W, strain CLA4 (second series), stronger effect = lower value 0.789 | S. cerevisiae deletion strains, locus YNR030W, strain Alg12, stronger effect = lower value 0.867 | S. cerevisiae deletion strains, locus YOL006C, strain TOP1, stronger effect = lower value 0.57 | S. cerevisiae deletion strains, locus YPL241C, strain CIN2, stronger effect = lower value 0.818 | S. cerevisiae deletion strains, locus YPR135W, strain CTF4, stronger effect = lower value 0.498 | S. cerevisiae strains, strain wild type, stronger effect = lower value 0.881
